# Experiments:
# Assay in all cases: DAPPL (digital affinity profiling via proximity ligation, sequencing); 10 mM Tris-HCl pH 7.5, 50 mM NaCl, 1 mM DTT, 4% glycerol, room temperature, 30 min; GST-TFs on glutathione beads, 16-mer random dsDNA library, 0.1% formaldehyde crosslink after washing; high values mean tight binding
# Settings in all cases: protein: recombinant; tags: N-terminal GST; dsDNA, one strand shown
# ELK1 = target: T1, ELK1 (Homo sapiens, UniProt P19419 1-428)
# T1 sequence: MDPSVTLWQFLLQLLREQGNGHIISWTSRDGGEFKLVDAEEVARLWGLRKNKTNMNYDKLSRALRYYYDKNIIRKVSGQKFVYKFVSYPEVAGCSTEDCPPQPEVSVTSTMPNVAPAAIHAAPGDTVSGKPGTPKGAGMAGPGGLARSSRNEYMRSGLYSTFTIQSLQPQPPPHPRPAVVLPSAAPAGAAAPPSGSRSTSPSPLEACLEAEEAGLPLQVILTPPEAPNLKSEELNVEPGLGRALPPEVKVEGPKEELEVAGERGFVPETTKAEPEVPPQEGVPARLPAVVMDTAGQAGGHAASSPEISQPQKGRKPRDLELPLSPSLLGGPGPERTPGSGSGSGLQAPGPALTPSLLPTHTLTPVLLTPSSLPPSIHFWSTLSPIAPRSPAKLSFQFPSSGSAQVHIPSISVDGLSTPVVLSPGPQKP
# Procedure, shortened: (§1)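 A tag-only sample was pooled with DNA-barcoded human transcription factors that had been expressed in yeast as GST fusions and captured on glutathione beads. The pools were incubated for 30 min at room temperature with 200 nmole of a random double-stranded 16-mer DNA library in Tris/NaCl/DTT/glycerol buffer, then washed, crosslinked with 0.1% formaldehyde, proximity-ligated (BsaI/T4 ligase, 1 h, 37 °C), PCR-amplified and sequenced on an Illumina NextSeq500. Binding signal is each hexamer's read frequency for a factor divided by its frequency for the tag-only sample.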
# GABPA = target: T2, GABPA (Homo sapiens, UniProt Q06546 1-454)
# T2 sequence: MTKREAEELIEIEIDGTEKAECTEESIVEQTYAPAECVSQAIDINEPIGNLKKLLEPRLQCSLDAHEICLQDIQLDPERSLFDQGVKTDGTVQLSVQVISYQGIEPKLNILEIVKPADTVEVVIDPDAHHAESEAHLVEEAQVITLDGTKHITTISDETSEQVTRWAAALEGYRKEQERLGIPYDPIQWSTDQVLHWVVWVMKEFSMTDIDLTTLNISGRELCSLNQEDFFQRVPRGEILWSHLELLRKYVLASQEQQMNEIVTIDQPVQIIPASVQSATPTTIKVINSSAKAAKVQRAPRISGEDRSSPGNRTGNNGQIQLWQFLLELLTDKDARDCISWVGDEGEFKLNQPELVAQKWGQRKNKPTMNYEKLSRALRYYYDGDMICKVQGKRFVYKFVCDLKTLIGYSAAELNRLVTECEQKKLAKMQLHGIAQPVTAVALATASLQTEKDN
# Procedure, shortened: as §1
# ELF1 = ELF1 (Homo sapiens, UniProt P32519 1-619)
# Sequence of ELF1 (P32519 whole entry): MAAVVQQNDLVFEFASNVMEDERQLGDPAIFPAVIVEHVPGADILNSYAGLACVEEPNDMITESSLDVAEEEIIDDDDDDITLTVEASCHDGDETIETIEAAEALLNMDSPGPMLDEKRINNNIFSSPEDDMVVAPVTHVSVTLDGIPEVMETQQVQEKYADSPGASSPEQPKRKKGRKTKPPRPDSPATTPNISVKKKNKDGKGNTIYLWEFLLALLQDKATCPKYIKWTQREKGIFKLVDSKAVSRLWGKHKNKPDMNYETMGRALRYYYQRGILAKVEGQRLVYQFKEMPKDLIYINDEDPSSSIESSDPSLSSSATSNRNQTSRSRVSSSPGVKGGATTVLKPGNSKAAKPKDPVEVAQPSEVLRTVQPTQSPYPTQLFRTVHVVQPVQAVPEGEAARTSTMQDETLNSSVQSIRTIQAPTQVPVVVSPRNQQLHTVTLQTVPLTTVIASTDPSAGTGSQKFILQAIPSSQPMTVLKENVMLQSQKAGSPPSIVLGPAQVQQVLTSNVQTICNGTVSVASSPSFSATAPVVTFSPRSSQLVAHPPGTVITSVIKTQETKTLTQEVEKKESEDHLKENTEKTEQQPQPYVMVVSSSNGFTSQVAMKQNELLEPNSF
# Procedure, shortened: as §1
# SPIB = SPIB (Homo sapiens, UniProt Q01892 1-262)
# Sequence of SPIB (Q01892 whole entry): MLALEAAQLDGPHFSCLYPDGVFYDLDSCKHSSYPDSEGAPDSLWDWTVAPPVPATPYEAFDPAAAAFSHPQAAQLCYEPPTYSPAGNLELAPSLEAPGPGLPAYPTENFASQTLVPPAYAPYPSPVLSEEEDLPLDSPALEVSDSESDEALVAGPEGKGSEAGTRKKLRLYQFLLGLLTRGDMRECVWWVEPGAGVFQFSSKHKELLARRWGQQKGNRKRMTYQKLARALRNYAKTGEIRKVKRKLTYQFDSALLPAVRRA
# Procedure, shortened: as §1
# FEV = target: T3, FEV (Homo sapiens, UniProt Q99581 1-238)
# T3 sequence: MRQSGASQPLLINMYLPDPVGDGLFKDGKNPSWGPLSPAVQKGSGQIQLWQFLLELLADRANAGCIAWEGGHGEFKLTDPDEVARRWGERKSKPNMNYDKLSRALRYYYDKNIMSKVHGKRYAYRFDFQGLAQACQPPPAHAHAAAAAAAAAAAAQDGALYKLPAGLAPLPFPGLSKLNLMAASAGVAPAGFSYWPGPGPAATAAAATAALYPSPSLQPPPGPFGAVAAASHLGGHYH
# Procedure, shortened: as §1
# ETV5 = ETV5 (Homo sapiens, UniProt P41161 1-510)
# Sequence of ETV5 (P41161 whole entry): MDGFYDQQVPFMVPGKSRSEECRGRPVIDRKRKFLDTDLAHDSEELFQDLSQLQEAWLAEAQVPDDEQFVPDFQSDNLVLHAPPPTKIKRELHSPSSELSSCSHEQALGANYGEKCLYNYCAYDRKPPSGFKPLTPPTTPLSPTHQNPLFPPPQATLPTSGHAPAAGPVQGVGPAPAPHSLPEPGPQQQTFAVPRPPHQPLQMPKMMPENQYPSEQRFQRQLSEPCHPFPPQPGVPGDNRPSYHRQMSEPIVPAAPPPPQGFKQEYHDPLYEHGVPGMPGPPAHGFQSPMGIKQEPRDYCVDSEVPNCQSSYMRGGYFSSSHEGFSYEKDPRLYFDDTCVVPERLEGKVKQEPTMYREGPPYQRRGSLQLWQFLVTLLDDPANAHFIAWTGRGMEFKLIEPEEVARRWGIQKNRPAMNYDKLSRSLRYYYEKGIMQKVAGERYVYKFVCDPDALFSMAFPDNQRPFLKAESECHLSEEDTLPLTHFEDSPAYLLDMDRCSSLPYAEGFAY
# Procedure, shortened: as §1
# ELF4 = ELF4 (Homo sapiens, UniProt Q99607 1-663)
# Sequence of ELF4 (Q99607 whole entry): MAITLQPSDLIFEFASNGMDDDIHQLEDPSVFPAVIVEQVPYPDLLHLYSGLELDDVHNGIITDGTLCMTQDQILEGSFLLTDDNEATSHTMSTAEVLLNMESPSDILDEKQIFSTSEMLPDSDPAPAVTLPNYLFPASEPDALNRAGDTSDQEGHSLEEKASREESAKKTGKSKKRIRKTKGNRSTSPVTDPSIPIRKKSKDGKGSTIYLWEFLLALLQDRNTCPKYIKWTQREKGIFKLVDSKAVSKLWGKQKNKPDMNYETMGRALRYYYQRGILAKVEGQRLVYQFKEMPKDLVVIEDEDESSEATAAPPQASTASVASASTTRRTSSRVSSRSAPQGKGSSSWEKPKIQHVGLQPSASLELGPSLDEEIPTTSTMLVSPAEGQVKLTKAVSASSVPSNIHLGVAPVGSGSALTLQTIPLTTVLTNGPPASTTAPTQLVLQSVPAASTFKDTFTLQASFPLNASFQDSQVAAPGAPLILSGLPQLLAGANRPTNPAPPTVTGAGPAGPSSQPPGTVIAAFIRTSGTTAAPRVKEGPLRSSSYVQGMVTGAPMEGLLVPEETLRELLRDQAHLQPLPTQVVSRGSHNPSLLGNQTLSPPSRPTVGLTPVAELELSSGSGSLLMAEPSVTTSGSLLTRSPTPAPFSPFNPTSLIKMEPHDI
# Procedure, shortened: as §1
# ETV1 = ETV1 (Homo sapiens, UniProt P50549 1-477)
# Sequence of ETV1 (P50549 whole entry): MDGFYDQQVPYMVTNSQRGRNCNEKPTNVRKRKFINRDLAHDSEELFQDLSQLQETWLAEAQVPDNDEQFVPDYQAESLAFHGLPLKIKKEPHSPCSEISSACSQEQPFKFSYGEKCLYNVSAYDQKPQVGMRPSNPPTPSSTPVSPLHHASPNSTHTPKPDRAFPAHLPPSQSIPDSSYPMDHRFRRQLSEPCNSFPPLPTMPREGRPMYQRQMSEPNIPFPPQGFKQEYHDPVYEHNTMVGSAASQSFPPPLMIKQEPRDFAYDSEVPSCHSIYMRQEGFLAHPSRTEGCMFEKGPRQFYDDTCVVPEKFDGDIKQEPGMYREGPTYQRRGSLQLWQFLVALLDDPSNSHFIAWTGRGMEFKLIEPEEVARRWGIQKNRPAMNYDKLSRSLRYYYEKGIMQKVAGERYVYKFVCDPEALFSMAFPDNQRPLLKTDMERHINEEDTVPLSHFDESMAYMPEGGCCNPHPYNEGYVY
# Procedure, shortened: as §1
# ERF = target: T4, ERF (Homo sapiens, UniProt P50548 1-548)
# T4 sequence: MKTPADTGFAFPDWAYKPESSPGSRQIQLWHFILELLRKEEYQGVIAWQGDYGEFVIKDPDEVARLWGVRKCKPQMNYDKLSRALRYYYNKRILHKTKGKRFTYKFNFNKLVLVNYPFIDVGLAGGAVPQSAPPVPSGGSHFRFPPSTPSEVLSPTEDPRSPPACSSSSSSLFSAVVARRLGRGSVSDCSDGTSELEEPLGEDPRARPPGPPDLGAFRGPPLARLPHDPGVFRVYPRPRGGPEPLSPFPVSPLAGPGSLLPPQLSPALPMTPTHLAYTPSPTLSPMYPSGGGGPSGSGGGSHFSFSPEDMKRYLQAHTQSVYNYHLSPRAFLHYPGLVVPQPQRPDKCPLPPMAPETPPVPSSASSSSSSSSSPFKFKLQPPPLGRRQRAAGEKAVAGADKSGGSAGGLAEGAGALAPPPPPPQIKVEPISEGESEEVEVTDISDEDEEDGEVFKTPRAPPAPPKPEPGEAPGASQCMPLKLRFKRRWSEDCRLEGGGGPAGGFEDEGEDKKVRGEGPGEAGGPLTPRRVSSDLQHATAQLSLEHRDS
# Procedure, shortened: as §1
# ETV7 = target: T5, ETV7 (Homo sapiens, UniProt Q9Y603 1-341)
# T5 sequence: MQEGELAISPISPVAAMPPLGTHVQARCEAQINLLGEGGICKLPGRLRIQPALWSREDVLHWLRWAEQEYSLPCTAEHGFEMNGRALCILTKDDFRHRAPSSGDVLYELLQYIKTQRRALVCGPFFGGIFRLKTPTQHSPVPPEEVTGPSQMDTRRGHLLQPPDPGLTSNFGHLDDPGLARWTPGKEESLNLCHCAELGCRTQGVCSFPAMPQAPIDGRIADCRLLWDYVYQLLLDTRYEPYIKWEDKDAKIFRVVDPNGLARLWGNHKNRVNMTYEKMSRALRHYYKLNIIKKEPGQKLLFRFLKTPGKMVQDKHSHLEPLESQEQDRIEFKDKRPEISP
# Procedure, shortened: as §1
# ETV3 = target: T6, ETV3 (Homo sapiens, UniProt P41162-2 1-143)
# T6 sequence: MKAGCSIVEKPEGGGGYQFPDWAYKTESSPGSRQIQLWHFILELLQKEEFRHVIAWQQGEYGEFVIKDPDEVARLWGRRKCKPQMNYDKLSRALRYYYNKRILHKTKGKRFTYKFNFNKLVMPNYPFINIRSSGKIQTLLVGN
# Procedure, shortened: as §1
# ETV6 = ETV6 (Homo sapiens, UniProt P41212 1-452)
# Sequence of ETV6 (P41212 whole entry): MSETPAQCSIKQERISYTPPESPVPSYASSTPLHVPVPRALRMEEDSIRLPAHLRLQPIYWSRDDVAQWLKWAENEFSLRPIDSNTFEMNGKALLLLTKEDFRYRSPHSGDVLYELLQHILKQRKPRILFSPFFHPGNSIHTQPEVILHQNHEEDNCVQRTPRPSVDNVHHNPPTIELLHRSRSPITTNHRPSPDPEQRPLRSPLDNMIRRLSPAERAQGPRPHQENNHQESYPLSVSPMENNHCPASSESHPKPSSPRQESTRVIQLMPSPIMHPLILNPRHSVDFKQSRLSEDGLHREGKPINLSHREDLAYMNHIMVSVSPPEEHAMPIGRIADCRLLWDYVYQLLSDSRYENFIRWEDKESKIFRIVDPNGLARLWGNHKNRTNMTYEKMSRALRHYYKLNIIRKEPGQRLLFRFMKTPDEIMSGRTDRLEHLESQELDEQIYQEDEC
# Procedure, shortened: as §1
sequence,measurement,setting,value
CAATGG,binding signal,ELK1,"1.03 fold enrichment (6-mer frequency, TF over GST control)"
same,binding signal,GABPA,"1.09 fold enrichment (6-mer frequency, TF over GST control)"
same,binding signal,ELF1,"1.03 fold enrichment (6-mer frequency, TF over GST control)"
same,binding signal,SPIB,"1.03 fold enrichment (6-mer frequency, TF over GST control)"
same,binding signal,FEV,"1.04 fold enrichment (6-mer frequency, TF over GST control)"
same,binding signal,ETV5,"1.03 fold enrichment (6-mer frequency, TF over GST control)"
same,binding signal,ELF4,"1.02 fold enrichment (6-mer frequency, TF over GST control)"
same,binding signal,ETV1,"1.1 fold enrichment (6-mer frequency, TF over GST control)"
same,binding signal,ERF,"1.03 fold enrichment (6-mer frequency, TF over GST control)"
same,binding signal,ETV7,"1.12 fold enrichment (6-mer frequency, TF over GST control)"
same,binding signal,ETV3,"1.03 fold enrichment (6-mer frequency, TF over GST control)"
same,binding signal,ETV6,"1.04 fold enrichment (6-mer frequency, TF over GST control)"
